In all, about 25,000 sequences were measured (“ln(normalized median fluorescence intensity)”: median about 7.1, highest 2% from about 10 on). The entries come from a sample that favours the highest values as a whole.
Tested on: PfSIP2 AP2 domain 1 (GST-tagged)
Assay: gcPBM binding intensity (ln(normalized median fluorescence intensity)); higher = stronger DNA binding
Method in brief: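 In this array assay, P. falciparum DNA-binding domains with a GST tag, expressed in E. coli, were applied for 1 h to primer-extended double-stranded 36-bp intergenic genomic probes and negative controls on an Agilent 4 × 180k array. Bound protein was visualised with Alexa488 anti-GST antibody at 488 nm. Binding intensity is the highest Masliner-normalised natural-log median intensity across replicate spots of either probe orientation.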

Row | Sequence | gcPBM binding intensity (ln)
1 | TAAGAATTGAAAAAATGTACACAATATAAAATTGAA [XGTACX_site698] | 6.88
2 | GTCCTTCATCATATTTAACACACAGAGAAAAAGCGG [CACACA_site7979] | 7.68
3 | AATTTCTTTTTCGATATACACACTGTATGTGTCTAA [CACACA_site3975] | 6.94
4 | AACCATTTTAAATATGCACACAGATGCACTAACACA [CACACA_site8565] | 11
5 | GTGTGAAACATAAACACACACAAAAAGAAAAAATAG [CACACA_site1227] | 6.91
6 | AAAAGTATATATTCAGTGCATAGTCTTTAAATATAA [GTGCAC_site9522] | 8.15
7 | TATTATATTTTTATTTGTACGTAAAATTAAGTTATG [XGTACX_site2405] | 7.14
8 | TTGCATATTTCTAATTGTACATTATTTTATTTTATA [XGTACX_site8451] | 6.96
9 | AAGTATTATTTTTATGCATGTGAAGTGCAAAATAAA [TGCATGCA_site198] | 9.56
10 | AATATATTTTTTTTTTGTACATATTGTAAAATAATA [XGTACX_site6805] | 6.99
11 | TATATACATGTGAGAGTGCATATAGACATAAAAAAT | 8.96
12 | ATTTTCATGATAAAGGTGCAATTATTTTTATAAGAA | 10.8
13 | ATTATATCATCTAAAACATGCACACATATGTACTCT [TGCATGCA_site949] | 7.12
14 | TGTCAATCATATAAATGTACATTTTAAATGAGGTGT [XGTACX_site7391] | 7.36
15 | AGAAAGGTGGTATTAAAAGAATAACCTATGAATAAA [GTGCAC_negctrl_site325] | 6.79
16 | GAGAAATTTATACATACACACATATATATATTATAT [CACACA_site4038] | 7.16
17 | ATATTTATTTTATAAAGTACTAAAAAATATATTATA [XGTACX_site8522] | 6.9
18 | ATTTATTTATCTAGCTATTCACCATTTTCTTTTGTT [CACACA_negctrl_site1259] | 6.61
19 | GATTTTAATGGGTGTACACATTTATTTATATAAAGT [CACACA_site5317] | 7.54
20 | AATCATTTATTGATGGTGCAATATACCATCTAATGA [GTGCAC_site9440] | 9.44
21 | ATGAATAAATTAAAAATGCACACTTTGATGGGTACA [CACACA_site2157] | 7.46
22 | ATTTTATGAAATGTTGCACACAAAAAACAACATGTT [CACACA_site8408] | 7.66
23 | TATTCAGGTCCAATGGTGCAATATATTTTTGTAATA [GTGCAC_site9607] | 10.5
24 | AAAAAAAAAAAAAACACACACATGCACCTCATATTA [CACACA_site556] | 11.4
25 | CTCATTTTGTTAATGGTGCAAAAAAAAAAAAAAAAA | 11
26 | TTTGTTTTTCATAGTGCACACATAACCAAAAATAGT [CACACA_site9030] | 10.5

Row | Sequence | gcPBM binding intensity (ln)
27 | ACCATATAAAGTTAGGTGCATTTGTATGTATCTTAC | 9.18
28 | AAAAAAAGAAAAATTGCACACACTTATAAAAATATA [CACACA_site4014] | 6.99
29 | TGTTATTATAACATTTTTTTCAAAATAGCTTTAGAA [CACACA_negctrl_site266] | 6.77
30 | TATATATATGTGTTTACACACAATAATGAATTAAAA [CACACA_site4659] | 7.28
31 | AAATGAAAAATAAGGAAAAAAAAAAAAAAAAAAAAA [CACACA_negctrl_site1715] | 6.88
32 | ATATGGAATGATCATAGTACATAATTTAAAATTTTA [XGTACX_site3568] | 6.74
33 | TATTATATATTAAATGCATGTAAAAATAATATTAAA [TGCATGCA_site643] | 7.02
34 | GGAACTTTTGGAGGTGCATGCGGAGCAATCTTTTCA [TGCATGCA_site454] | 10.6
35 | ATAAAAGAATAAATAAAACACATATATATATATATA [XGTACX_negctrl_site31] | 9.43
36 | TTTTAGCACTTATTATAAGATATCAAAAAGATGGGT [XGTACX_negctrl_site325] | 7.32
37 | TATTTTTATTATATGGTGCATATATACATACATATA | 10.4
38 | TTTTATTATATGGAGGTGCATATATAATAATATAAT [GTGCAC_site9477] | 11
39 | ATATGTACAAGTTATACACACATGTACAGTTATATA [CACACA_site6706] | 7.11
40 | ATTTATTTATTTAGCTGTACATTTATACAGAACGAT [XGTACX_site3336] | 7
41 | TTTTTTATGCTAACTTCTTTTTCCTTATAAAATTGG [TGCATGCA_negctrl_site598] | 7.06
42 | CTTTGTAGTATATTAACACACAACTGTTTATAATAT [CACACA_site6038] | 7.05
43 | ATATTTATAAATTGCACACAAATAATAACATTATAT [CACACA_site5322] | 7.13
44 | TACCACATCGGTAAATGTACTTATAAAAAAAAAAAA [XGTACX_site3364] | 6.83
45 | ATAATATTCGAGTGTGCACACAAACATACATATATA [CACACA_site3396] | 8.79
46 | GAAAAAAAAAAAAATACACACAAATTGGTATATAAC [CACACA_site6315] | 6.75
47 | TTATATTTAGTATATGCACACTTTATGTTTGTTATT [CACACA_site5163] | 7.74
48 | TAAATATATTTATATTGTACATTTATGTTGATACCA [XGTACX_site228] | 6.88
49 | TAACAAAACCTTATATGTACACACATATACATCACA [XGTACX_site6772] | 7.16
50 | CACCCACACCAACACACACACATATATATATATATA [CACACA_site362] | 9.74
51 | TTTTGTTACTTTTATGTGCACTTATAAAACGAACTA [GTGCAC_site9551] | 10.3
52 | AATATAATATAATGCACACATAAAAAAAAAAAAATC [CACACA_site1303] | 7.43

Row | Sequence | gcPBM binding intensity (ln)
53 | GCATATGATGAGCATATAATCATAAGAAAAAAAAAA [CACACA_negctrl_site701] | 6.72
54 | CATACACATTTCATATGTACATAGATTGAAGGGAAG [XGTACX_site116] | 7.21
55 | TACAACAATTTTTGCACACACCAAAACATAAAATAA [CACACA_site4964] | 7.52
56 | CTGTATAAAACCAATGCATGTAAATATATTAATATA [TGCATGCA_site511] | 7.06
57 | AATATTTTATTTTGGGTGCAAAAGAATATTATTTCA | 10.4
58 | TGATATAAAATTAAAGTGCAAAAAAAAAATAAAAAA | 8.36
59 | ATTATAAATATCAGTGCACACATTTCTACGCAAAGT [CACACA_site4420] | 10.4
60 | AAAAATAAATATATATGTACACATATGTATACAATA [XGTACX_site4692] | 7.03
61 | TTAAATAAAAGGTTTAGTACTTAAAATAAGAAATGA [XGTACX_site6341] | 6.91
62 | TACAAATATATATGCACACACATATACATACATATA [CACACA_site2182] | 7.31
63 | ACATTGCACCCGTGCACACATAGAAAAATAATTCTT [CACACA_site409] | 12.2
64 | TAGAATAAGATAGATATACACACCATTATAAATATA [CACACA_site2500] | 6.78
65 | TATGTATAAATATATGCACACATATATATATTTATA [CACACA_site9150] | 7.18
66 | AGTGATACTAATTTTTGTACGCATAAAAGAATATTC [XGTACX_site6055] | 6.97
67 | TTTGAATCCTTATATACACACATTATGTAATATTAT [CACACA_site561] | 7.1
68 | ATATTACTAATTAATGGTACACGTTATAATAAACTA [XGTACX_site7051] | 7.12
69 | AGAAAAATTCTAAGAACATGCAAAAAAATAAAAAAA [TGCATGCA_site293] | 6.84
70 | CGAACTGCACTTTTTAGTACTTAATAATTATTTTTT [XGTACX_site2446] | 8.47
71 | TTTAGTTTTTATATAGCACACATATTGTGATTATGT [CACACA_site8316] | 6.96
72 | AAAAAAAAAACACACACATGCACATCATATTATATA [TGCATGCA_site133] | 7.03
73 | TATTGTATCCTTAATGCATGCACCAAATAAAAAAAG [TGCATGCA_site541] | 11.1
74 | CTATAAATATTTTATTGTACACACTTTTTATGAATG [XGTACX_site6711] | 7.22
75 | ATCATATTTATGTTGGTGCATTATGCATGGATTTTA [GTGCAC_site9795] | 9.92
76 | CATATTCCCCCCCACACACACACACGCATACATACC [CACACA_site7148] | 10.1
77 | ATTATGCACCAACACACACACACACTCCTAAAAAAT [CACACA_site8822] | 11.1
78 | ATATTTAACAGGTTAAAAATATAAACAAATAAATAA [CACACA_negctrl_site907] | 6.85

Row | Sequence | gcPBM binding intensity (ln)
79 | ACGTTAGGCTTATTTGCACACTTGTATTAAAATTTT [CACACA_site4854] | 7.27
80 | TCTACAAAATTATCATGTACATATTATTATAATTAT [XGTACX_site6585] | 7.28
81 | TAATGATAAATACATACACACAAAAAATGATATATA [CACACA_site7258] | 6.86
82 | ACATGTTCATAATTTTGTACATATTTTTATGAACAT [XGTACX_site3976] | 7.12
83 | ATATATATATATGCATGTACATATATTTGTTATATC [XGTACX_site3197] | 9.3
84 | TACTGTATTATAATTATGATTGACGAAATTAAAAAT [GTGCAC_negctrl_site358] | 6.91
85 | TTTGTGTTTATAAATTGTACAAAGGTGCAAGAAGAA [XGTACX_site2159] | 11.2
86 | TTTAAAATACAGAAGGTGCATTTAACATATTTGTAT | 10.6
87 | ATGCAAAATAAAGAAGCACACAAAAATGAAATATAT [CACACA_site9217] | 7.2
88 | ATGTAGATAAAACGTGTGCACATGTTTTTTGTTATT | 8.7
89 | TGAGCACAAATACAGGTGCATATAAAATATATGACG | 10.5
90 | CACATATACAAAAAGAAATGTTTAGTTGAAAATTAA [CACACA_negctrl_site1407] | 6.67
91 | TGTTGTATATCTCTATATAGCTATATTGTATATATA [TGCATGCA_negctrl_site323] | 6.97
92 | TTTTTAATTTCAATGGTGCAGTAATAATATAATAGT | 10.5
93 | TTTTTTTATATTATACGCACTAATATATATATATAT [XGTACX_negctrl_site40] | 8.94
94 | CATTTTTTTTTATAAATACACACGTACGGGTGCATA [CACACA_site1569] | 10.9
95 | AAATAAATAAATAGAGTGCATATATATATATATTTT | 8.61
96 | TCACATTTTGGACACGTGCACATATATTTGATACAT | 8.43
97 | TAATATTTTAATTGTGTGCACATTAATATTATAAAA | 9.3
98 | CGGACATACATAGGAACATGCAAAATTTTTTATTTT [TGCATGCA_site575] | 6.78
99 | ACAAAATAAACCACGTGTACAAATTTATAATGTGTA [XGTACX_site1153] | 7.21
100 | TAATATATATGTATGGCACACACGGATAAATATATA [CACACA_site930] | 7.04
101 | TTTGAAAAGTATGAGGTGCAAAAAATGTAATGAAAT | 10.2

From the supplement of paper PMC11417369
